The values below come from PubChem BioAssay (NCI).

About 83,000 compounds went through this panel and 20% of them were active in at least one assay; those are over-represented in the sample as a whole.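 Values shown are percent growth following 48 h exposure of cells in 96-well plates to a single concentration of compound; below 10 was considered active.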 Active and inactive are the calls of the source.

The test system of the experiment is SN12C renal. The experiment is described as follows: NCI-60 one-dose screen, 48 h (100 = growth as untreated, 0 = no growth, -100 = all killed). The note with it: 10 µM unless noted.
For the compound `COC(=O)[C@]12CC[C@@H](C)[C@H](C)[C@@H]1C1=CC[C@@H]3[C@@]4(C)C(C=O)=C[C@@](C)(COC(=O)c5ccco5)[C@@H]4C(=O)C[C@@]3(C)[C@]1(C)CC2`, the growth is 42% (inactive).

In the case of `COc1cccc(C(=O)NCCNc2cc(-c3cn(-c4ccccc4)nc3-c3cccc(OC)c3)ccn2)c1`, the growth is 74.4% (inactive).

For the compound `O=C(O)C1CCC(=O)N1C(=O)OCc1ccccc1` (configuration not stated), the growth was 90.1% (inactive).

`Cc1cc(NCc2cc(Nc3ccnc4cc(Cl)ccc34)ccc2F)nc(N2CCCC2)n1`: the growth was 35.8% (inactive).

On to `COC(=O)[C@]12CC[C@@H](C)[C@H](C)[C@@H]1C1=CC[C@@H]3[C@@]4(C)C(C=O)=C[C@@](C)(COC(=O)c5ccco5)C4=CC[C@@]3(C)[C@]1(C)CC2`, for which the growth is 17.1% (inactive).

Take `CC(CCc1ccc(Cl)c(Cl)c1)NCc1ccc(C(C)(C)C)cc1` (configuration not stated): the growth was 91.9% (inactive).

As for `Cc1ccc2nc3ccccc3c(NCc3ccccc3)c2c1`, the growth was 25.5% (inactive).

As for `COc1cc(-c2nc(N3CCN(C)CC3)c3ccccc3n2)cc(OC)c1OC`, the growth was 82.6% (inactive).

For `CCn1c(C)nc2cc(C(N)=O)ccc21`, the growth is 98.1% (inactive).

For the compound `CN(C)CC1C(=O)O[C@H]2[C@H]1CC/C(COC(=O)c1cc3ccccc3[nH]1)=C\CC[C@@]1(C)O[C@@H]21` (some centres not stated), the growth is -22.1% (active).

Turning to `CN1CCN(CCCOc2ccc3nc(Nc4ccc(F)c(F)c4)ccc3c2)CC1`, the growth is 68% (inactive).

In the case of `COc1cccc(-c2nn(-c3ccccc3)cc2-c2ccnc(NCCCNC(=O)c3cccc(C(F)(F)F)c3)c2)c1`, the growth was 45.5% (inactive).
